ALR inh: blocks human ALR sulfhydryl oxidase activity; P55789; purified ALR, DTT oxidation, H2O2 HRP-luminol luminescence; inhibition, % (concentration not given with the values); actives 3.8% (n = 290,000); AID 485317;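 active = mean replicate inhibition above about 79%, with every replicate also reaching it, limit read from the data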
APOBEC3G inh: inhibitors of human APOBEC3G DNA deaminase; actives 0.28% (n = 330,000); inhibition, % at 20 µM; recombinant A3G, ssDNA deamination FAM/TAMRA fluorescence; AID 493012; Q9HC16;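 active = inhibition of at least 40% at 20 µM, with no more than 30% in the related APOBEC3A deaminase screen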;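 note: plate controls were DMSO wells with A3G for no effect and wells lacking A3G enzyme for full effect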
PHOSPHO1 inh: inhibitors of human PHOSPHO1 phosphatase | Q8TCT1 | recombinant PHOSPHO1, absorbance phosphatase assay | inhibition, % at 13.3 µM | actives 1.1% (n = 290,000) | AID 1565; in the data active = inhibition above about 60%
Target sequence (Q8TCT1 whole entry, looked up): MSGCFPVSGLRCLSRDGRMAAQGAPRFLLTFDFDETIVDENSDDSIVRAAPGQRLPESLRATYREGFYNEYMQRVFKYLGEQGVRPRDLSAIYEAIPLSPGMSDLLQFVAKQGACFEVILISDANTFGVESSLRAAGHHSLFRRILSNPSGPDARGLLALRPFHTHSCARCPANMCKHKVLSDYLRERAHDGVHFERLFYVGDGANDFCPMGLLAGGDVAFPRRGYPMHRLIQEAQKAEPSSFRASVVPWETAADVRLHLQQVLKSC
A3A deaminase: inhibitors of human APOBEC3A DNA deaminase | inhibition, % at 20 µM | recombinant A3A, FAM/TAMRA ssDNA deamination fluorescence | AID 493011 | actives 0.41% (n = 330,000) | P31941;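 active = at least 40% inhibition at 20 µM here, with at most 30% in a related deaminase screen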;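 note: plate controls were A3A with DMSO for no effect and wells lacking A3A enzyme for full effect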
Target sequence (P31941 whole entry, looked up): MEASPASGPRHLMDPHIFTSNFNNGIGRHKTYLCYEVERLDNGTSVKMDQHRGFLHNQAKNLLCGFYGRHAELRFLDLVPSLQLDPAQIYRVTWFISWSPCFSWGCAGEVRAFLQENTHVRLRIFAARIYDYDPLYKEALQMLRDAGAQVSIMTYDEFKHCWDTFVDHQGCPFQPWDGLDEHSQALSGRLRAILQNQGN
aDG glyco up: increases alpha dystroglycan glycosylation; actives 0.22% (n = 360,000); Pro5-aDG cells, alpha-DG glycosylation AlphaScreen (IIH6); 0% Pro5, 100% B10-LARGE cell signal; activation, % at 10 µM;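 active = activation of at least 8% versus controls, or a plate z-score of at least 8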;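 note: Pro5 are CHO cells carrying HIG-tagged alpha-DG that lacks glycosylation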
rCAG binder: molecules binding r(CAG) RNA repeats; actives 1.3% (n = 370,000); inhibition, % at 3 µM; r(CAG) RNA repeat, TO-PRO-1 dye displacement fluorescence;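 active = inhibition above the plate cutoff, the mean of all test compounds on that plate plus 3 SD, cut at about 35% in these data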;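 note: 0% = DMSO alone and 100% = 100 µM mitoxantrone as full dye displacement; higher means more dye released from RNA so lower well fluorescence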
rCAG bind conf: r(CAG) RNA repeat binding, confirmation; shares compounds with rCAG binder; TO-PRO-1 dye displacement fluorescence; inhibition, % at 3 µM; actives 70% (n = 4,300); AID 652065;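 active = inhibition above a per-plate cutoff, the mean inhibition of sample wells plus 3 SD, cut at about 35% in these data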;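 note: loss of TO-PRO-1 fluorescence as compound displaces dye from 1x1 AA loop RNA; 0% = DMSO only wells and 100% = 100 µM mitoxantrone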
dCAG dye counter: counter-screen for rCAG RNA binders: DNA CAG dye complex inhibitors. shares compounds with rCAG binder. d(CAG) DNA oligo TO-PRO-1 dye displacement, fluorescence. inhibition, % at 3 µM. actives 94% (n = 4,300). AID 652068;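 active = inhibition above its plate's cutoff, the mean test-well inhibition plus 3 SD, cut at about 4.8% in these data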;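 note: 0% = DNA dye mix with DMSO and 100% = 100 µM mitoxantrone; hits displace the dye from DNA and so lower well fluorescence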
DNA CAG DR: disrupts DNA CAG TO-PRO-1 complex in dose response | shares compounds with rCAG binder | DNA CAG/GTC duplex TO-PRO-1 dye displacement fluorescence | IC50, µM | actives 20% (n = 250) | AID 686960; in the data active = IC50 below about 10 µM
The depositor's hits bear a star; i = inactive; · = no result given. This is a sample that favours compounds with a hit; in the whole collection about 5.4% have one here.

SMILES | ALR inh | APOBEC3G inh | PHOSPHO1 inh | A3A deaminase | aDG glyco up | rCAG binder | rCAG bind conf | dCAG dye counter | others
CC(=O)OCC(=O)C1(O)CCC2C3CC(F)C4=CC(=O)CCC4(C)C3C(O)CC21C (configuration not stated) | · | · | · | · | 0 | 0 | · | ·
O=C(CSCc1ccc(Cl)cc1)NCc1ccc2c(c1)OCO2 | 0 | -6 | 26 | -2 | 0 | -3 | · | ·
CCCC[C@@H]1C=C(C(=O)O)[C@H](c2ccc3c(c2)OCO3)N1S(=O)(=O)c1ccc(C)cc1 | · | -6 | · | -3 | 0 | 45* | 39* | 11*
C#CCN1CC(N(C)CCOC(=O)c2cccs2)CS1(=O)=O (configuration not stated) | · | · | · | · | · | -2 | · | ·
CCOC(=O)C1CCCN(C(=O)c2cc(OC)ccc2Br)CC1 (configuration not stated) | · | · | · | · | 0 | 0 | · | ·
S=c1[nH]nc(C2CCCCC2)n1/N=C/c1ccco1 | 14 | 33 | 32 | -6 | 0 | -3 | · | ·
CC(C)C[C@H]1COc2cc(Br)ccc2S(=O)(=O)N1Cc1cccc(Cl)c1 | · | · | · | · | · | 1 | · | ·
CCOc1ccc(S(=O)(=O)NCc2cccnc2)cc1NC(=O)c1ccccc1 | · | · | · | · | 0 | 2 | · | ·
O=C(NNc1c2ccccc2nc2ccccc12)c1ccccc1Cl | -6 | -6 | 19 | 4 | 0 | 12 | · | ·
O=C(CSc1nnc(-c2cccs2)n1Cc1ccco1)Nc1ccc(OCc2ccccc2)cc1 | · | · | · | · | · | 9 | · | ·
COC(=O)c1sc(-c2ccc(C(C)(C)C)cc2)cc1NC(=O)CCC(=O)O | 0 | -5 | 42 | -7 | 0 | 72* | 72* | 29*
COc1cc(NS(=O)(=O)c2ccc(NC(=O)COc3ccc(C)cc3C)cc2)nc(OC)n1 | · | -5 | 21 | 1 | 0 | 45* | 46* | 14*
C=CCN1C(=O)[C@H](CC(=O)NCc2cccs2)[C@@]2(C(=O)OCC)CCCC=C12 | · | · | · | · | · | 2 | · | ·
COC(=O)c1cc(NS(=O)(=O)c2ccc(N3CCOCC3)c([N+](=O)[O-])c2)cc(C(=O)OC)c1 | · | -2 | -2 | 0 | 0 | 51* | 40* | 11*
N=C1N(C(=O)OCc2ccccc2)/C(=C\C2=CCCCC2)C(Cc2ccccc2)N1Cc1ccccc1 (configuration not stated) | · | · | · | · | · | 3 | · | ·
CCCOc1ccc(C(=O)N/N=C/c2ccc(-c3ccc(S(=O)(=O)Nc4ncccn4)cc3)o2)cc1 | 5 | 5 | 15 | 5 | 0 | 54* | 60* | 24*
CCCCC[C@@H]1C=C(C(=O)O)[C@H](c2ccc(Br)cc2)N1S(=O)(=O)c1ccc(C)cc1 | · | -5 | · | -3 | 0 | 80* | 69* | 31*
Cc1cc(NS(=O)(=O)c2ccc(NC(=O)C(c3ccccc3)c3ccccc3)cc2)no1 | 52 | 3 | 12 | -1 | 0 | 59* | 47* | 18*
S=c1[nH]nc(-c2ccncc2)n1/N=C/C(Cl)=C\c1ccccc1 | · | 5 | 32 | -3 | 1 | 39* | 32 | 9.5*
O=C(O)c1ccc(N/N=C/c2cn(Cc3ccc(F)cc3)c3ccccc23)cc1 | 99* | -4 | 0 | 0 | 0 | 81* | 75* | 35*
CCC(NC(=O)c1ccc2c(ccn2Cc2cccc(-c3ccc(C(=O)O)cc3)c2)c1)c1ccccc1 (configuration not stated) | · | · | · | · | · | 77* | 77* | 35*
CCn1c(CSCc2ccc(C)cc2)nnc1SCC(=O)NCc1ccccc1 | 7 | -7 | -22 | -13 | 0 | -2 | · | ·
COC(=O)C1=C(C)N(Cc2ccccc2C(F)(F)F)C(=NCc2ccc(OC)cc2)NC1CCc1ccccc1 (configuration not stated) | · | · | · | · | · | 10 | · | ·
COC(=O)[C@]12C[C@H](CC(=O)NCc3ccc(OC)c(OC)c3)C(=O)N(Cc3ccc(Cl)cc3Cl)C1=C[C@H](C(C)(C)C)O[C@@H]2C | · | · | · | · | · | 6 | · | ·
O=C(CSc1nnc(-c2cccnc2)n1-c1ccccc1)c1ccccc1Cl | · | · | · | · | · | 10 | · | ·
COc1ccc(C(=O)N(C)[C@H]2C[C@H]3c4[nH]c5cccc(-c6ccccc6)c5c4CCN3C[C@H]2[C@H](C)O)cc1 | · | · | · | · | · | 12 | · | ·

High-throughput results (PubChem BioAssay)
